This is an account of results in PubChem BioAssay (NCI).

The panel holds about 79,000 compounds, 15% with a hit somewhere; the sample as a whole holds those more often. Unmarked numbers belong to inactive results. Activity calls are given as the source filed them. Cut-off read from the data, not from the text of the source: active = growth inhibition above about 70%; inactive = the rest.

The nature of the assay: NCI Yeast Anticancer Drug Screen. Data for the rad50EPP+ strain (AID 151).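 Note: 0% = growth of vehicle-treated control cultures.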 The following applies: S. cerevisiae rad50 mutant strain, active compounds read high. Here is the method:
Growth inhibition of yeast strains with defined genetic alterations is measured as a screen for potential anti-cancer activity. Selected strains with alterations in DNA damage repair or cell cycle control were exposed to compounds and growth inhibition was measured relative to vehicle treated controls. The strain used in this assay is rad50EPP+

For the compound `OC(c1ccc(F)cc1)(c1ccc(F)cc1)C1CC1`, the growth inhibition is, setting by setting: (at 1.2 µM) -10%; (at 3.7 µM) -17%; (at 11.0 µM) -35%; (at 33.0 µM) -26%; (at 100.0 µM) 11%.

As to `c1ccc2c(c1)sc1nc3ccncc3nc12`, the growth inhibition reads like this: (at 1.2 µM) 23%; (at 3.7 µM) 52%; (at 11.0 µM) 55%; (at 33.0 µM) 85% (active); (at 100.0 µM) 89% (active).

Regarding `CCNc1nnc(CSc2nc(-c3ccccc3)c(-c3ccccc3)[nH]2)s1`, the growth inhibition (at 1.2 µM) is 9%; the growth inhibition (at 3.7 µM) is 13%; the growth inhibition (at 11.0 µM) is 12%; the growth inhibition (at 33.0 µM) is 4%; the growth inhibition (at 100.0 µM) is 5%.

Consider `CN(N=O)N1C(=O)SCC(c2ccccc2)(c2ccccc2)C1=O`, for which the growth inhibition by setting is: (at 1.2 µM) -4%; (at 3.7 µM) 0%; (at 11.0 µM) 0%; (at 33.0 µM) 2%; (at 100.0 µM) 3%.

As to `O=C(c1cc(Br)ccc1O)c1cc(Br)ccc1O`, the growth inhibition reads like this: (at 1.2 µM) 16%; (at 3.7 µM) 47%; (at 11.0 µM) 90% (active); (at 33.0 µM) 99% (active); (at 100.0 µM) 99% (active).

`COc1ccc2c(c1)C(=O)c1ccccc1C2`: the growth inhibition was 3% (at 1.2 µM); 10% (at 3.7 µM); 24% (at 11.0 µM); 42% (at 33.0 µM); 46% (at 100.0 µM).

With `OC1CSCCCSCCSCCCSC1`, the growth inhibition is -30% (at 1.2 µM); -52% (at 3.7 µM); -49% (at 11.0 µM); -29% (at 33.0 µM); -35% (at 100.0 µM).

Take `Cc1cc(O)cc(O)c1N=Nc1ccc([N+](=O)[O-])cc1`: the growth inhibition is, setting by setting: (at 1.2 µM) 18%; (at 3.7 µM) 12%; (at 11.0 µM) 15%; (at 33.0 µM) 22%; (at 100.0 µM) 21%.
